Screens deposited in PubChem BioAssay by National Center for Advancing Translational Sciences (NCATS).
In the library only some 2.7% were active in any assay of this set; here they are far more common.
IP6K1 inhibitor = blocks human inositol hexakisphosphate kinase 1; Q92551; IP6K1 kinase, ADP-Glo luminescence, 2 h; stronger effect = lower value; activity change, % (series mostly up to about 58 µM); actives 0.81% (n = 140,000); in the data active = activity change below about -25%; also: % is scaled to controls: 0 for no effect and ±100 for the full control effect
Target sequence (Q92551 whole entry, looked up): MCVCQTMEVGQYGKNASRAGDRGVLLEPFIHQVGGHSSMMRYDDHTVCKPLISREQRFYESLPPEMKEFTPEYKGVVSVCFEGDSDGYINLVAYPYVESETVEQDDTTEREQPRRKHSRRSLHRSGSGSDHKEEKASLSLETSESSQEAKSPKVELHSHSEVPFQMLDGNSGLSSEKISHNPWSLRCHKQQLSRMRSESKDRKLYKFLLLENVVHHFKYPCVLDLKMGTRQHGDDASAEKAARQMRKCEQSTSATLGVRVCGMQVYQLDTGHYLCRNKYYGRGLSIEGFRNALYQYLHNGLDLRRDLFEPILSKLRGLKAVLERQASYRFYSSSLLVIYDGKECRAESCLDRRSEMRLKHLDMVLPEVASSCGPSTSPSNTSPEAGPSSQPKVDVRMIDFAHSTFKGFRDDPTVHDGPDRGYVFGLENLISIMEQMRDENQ
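ADP-Glo luminescence measures ADP made by human IP6K1 during a 2 h RT reaction with ATP/IP6 (mix at 1.3 mM/130 uM); top library doses 57.5 and 19.1 uM final.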
KDM5B inhibitor = KDM5B demethylase inhibition. KDM5B demethylase, FDH-coupled NADH fluorescence (FDH is formaldehyde dehydrogenase). Potency, µM (highest dose often 57.7 µM), usual class: inhibitors. actives 2.6% (n = 220,000). AID 1347165; active = well fitted inhibition curve with a large enough effect; inconclusive = small, poorly fitted or top-dose-only effect; inactive = no such curve, though single readings can be large or run the other way; also: potency is read from the fitted curve at half-maximal effect; 0% is about no effect; nearly all actives have a fitted effect of over 70% in size
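Here, H3K4me3 peptide (12.5 µM in substrate mix) is demethylated by KDM5BΔAP, 200 nM final, after 10 min compound exposure. Formaldehyde product is coupled through FDH (0.25 U/mL in mix) to NADH fluorescence; 30-min ΔRFU feeds dose-response curves.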
* marks the source's active call; other numbers are inactive results; i = inactive; ? = inconclusive; . = not tested or not shown.

SMILES	IP6K1 inhibitor	KDM5B inhibitor
Cc1ccc(Cl)cc1-n1nc(-c2c(C)nc3scc(CC(=O)N4CCOCC4)n3c2=O)cc1C	25	28µM*
O=C(NCc1cccc(F)c1)C1CCCN(c2nccc(Nc3ccccc3F)n2)C1 (configuration not stated)	5	.
O=S(=O)(c1cccnc1)N1CCCCC1CCN1CCOCC1 (configuration not stated)	0	i
O=C1CCCC2=C1C(c1cccc(Cl)c1Cl)CC(=O)N2c1ccc(F)cc1 (configuration not stated)	.	i
c1cncc(-c2nc3ccncc3[nH]2)c1	1	?
COCCNC(=O)CCCN1C(=O)COc2ccc(C(=O)COc3ccccc3OC)cc21	1	i
COc1ccc(OC)c(NS(=O)(=O)c2cc(C(=O)N3CCCCC3)cs2)c1	.	i
C/C=C/C=C/C=C/C(=O)O[C@@H]1[C@@H](OC)C2=C(C(=O)N(C(CCC(=O)O)C(=O)O)C2)[C@@]2(C)CCCC(C)(C)[C@H]12 (some centres not stated)	-17	.
Cc1noc2c(-c3cnn(C)c3)cc(-c3cccnc3)nc12	2	?
COc1ccc(S(=O)(=O)NC(c2ccc(F)cc2)c2cccs2)cc1NC(C)=O (configuration not stated)	.	i
COc1cccc(-c2ccc(C(=O)NCCNC(=O)c3ccc(Cl)cc3)cc2)c1	-8	.
Cc1cccc(-c2nc3cnccn3c2NCCC(=O)N(C)C)c1	-3	32µM*
O=C(c1ccc(CNc2nccc(-c3cccnc3)n2)cc1)N1CCCCC1	25	28µM*
Cc1cn2nc(C(=O)Nc3ccc(Cl)c(C)c3)cc2c(N2CCSCC2)n1	-4	22µM*
COc1ccc(Nc2cc3c(nc2OC)nc(CCc2ccccc2)n3C)cn1	2	18µM*
CCCCOC(=O)N1CCC(=O)N(CC)C[C@H]2COc3cc(OC)ccc3[C@H]21	11	.
Cc1nc2nc(SCC(=O)Nc3cccc(Cl)c3C)[nH]c2cc1Br	.	i
CCOc1ccc(-c2cc3c(=O)n(CCNC(=O)c4cccc(Cl)c4)ccn3n2)cc1	-5	i
Cc1cc(C[C@@H]2COC[C@@H]2NC(=O)CCc2nc(-c3ccccc3C)no2)on1	13	i
Cc1c(-c2ccccc2F)[nH]c2ccc(CNC(=O)CCn3cnnc3)cc12	2	32µM*
O=c1ccc(N2CCC(NS(=O)(=O)c3ccc(Cl)s3)CC2)nn1CC1CC1	-2	14µM*
O=C(Cc1c[nH]c2ncc(-c3ccc(F)cc3)cc12)N1CCOCC1	-21	28µM*
O=C(NCc1ccc(F)cc1)c1cn2cc(-c3ccc(C(F)(F)F)cc3)sc2n1	-8	.
N#Cc1ccc(CN2CCCCCCNC(=O)[C@@H]3C[C@@H](C(=O)NCCc4cnc[nH]4)C[C@@H]32)cc1	0	20µM*
Cc1c(-c2ccccc2F)[nH]c2ccc(CNC(=O)CCN3CCCC3=O)cc12	15	28µM*
SMILES	IP6K1 inhibitor	KDM5B inhibitor
O=C(O)CCC(=O)N[C@H]1CCN2C(=O)c3cc(-c4cccc(C(F)(F)F)c4)ccc3NC(=O)[C@H]12	-4	i
CN1CCCN(S(=O)(=O)c2cccc(Br)c2)c2ccccc21	-2	14µM*
Cc1ccc(C2c3c(oc4ccccc4c3=O)C(=O)N2c2nnc(C)s2)cc1 (configuration not stated)	17	i
COc1ccc2[nH]cc(CCNC(=O)c3cccc(F)c3F)c2c1	.	i
COc1ccc(-c2ccc3c(c2)C(=O)N2CCN(C(=O)c4cccc(F)c4)C[C@@H]2C(=O)N3)cc1	3	18µM*
CCOc1ccc(NC(=O)C2CC(=O)N(c3n[nH]c4cccc(F)c34)C2)cc1 (configuration not stated)	-2	22µM*
O=C(N[C@@H]1CCNC[C@H]1O)c1cccc(-c2ccc(OC(F)(F)F)cc2)c1	24	i
CCc1nc2ccc(C(=O)Nc3cc(C)ccn3)cc2nc1CC	.	i
CSc1ccc(C(C)NC(=O)c2cccc(C)c2)cc1 (configuration not stated)	.	i
Cc1ccc(SCc2cc(=O)oc3c(C)c(O)ccc23)cc1	.	i
COc1ccc(-c2ccnc3nc(-c4ccco4)nn23)c(F)c1	-5	16µM*
NC(=O)c1ccc2c(c1)C1(CCN(CC3CC3)C1)CN2Cc1ccccc1 (configuration not stated)	9	35µM*
Cn1ncc2c(C(=O)N3CCC(c4ccccc4)CC3)cc(-c3cccc(F)c3)nc21	-5	.
Cc1cn2nc(C(=O)NCCCc3ccccc3)cc2c(N2CCSCC2)n1	-14	?
CC(NC(=O)CCC(=O)c1ccc(F)cc1)C(=O)N1CCN(c2ccccn2)CC1 (configuration not stated)	1	?
COc1ccc(OC)c(NC(=O)Cn2cccc(-c3nc(-c4ccc(OC)c(OC)c4)no3)c2=O)c1	.	i
COc1ncccc1-c1ccnc(-c2nnc(C)n2Cc2ccccc2)c1	-1	28µM*
COc1cccc(-c2cc(-c3ccccc3)nc3c(C)noc23)c1	-6	32µM*
C=CCOc1c(OC)ccc2c1CN(C(C)C)C(=O)CCN2CC(O)COc1ccc(OC)cc1 (configuration not stated)	-4	.
Cc1ccc([S+](=O)([O-])NC2CCCN(c3ccc4nnc(-c5ccccc5)n4n3)C2)cc1 (configuration not stated)	-7	.
Cc1ccccc1CNC(=O)c1nn(CC2CC2)c2c1CNCC2	9	.
COc1ccccc1C(=O)N1CCC2(CC1)N(Cc1cccc(F)c1)C(=O)CS2=O (configuration not stated)	-9	.
CCOC(=O)[C@@H]1CN(C(=O)C(CC)CC)[C@H]2c3ccc(OC)cc3O[C@@H]12	9	.
CNC(=O)NCc1cccc(OC)c1	.	i
OC[C@@H]1CN(c2ccc(-c3nc(-c4cccc(C(F)(F)F)c4)no3)cn2)C[C@H]1CO	0	28µM*
SMILES	IP6K1 inhibitor	KDM5B inhibitor
CCCc1noc(-c2ccn3c(CNC(=O)c4ccc(F)c(Cl)c4)nnc3c2)n1	6	?
C[S+](=O)([O-])c1ccc(-c2nccc3c(=O)cc(-c4cccnc4)oc23)cc1	-23	35µM*
Cc1cccc(-c2nnc(SCC(=O)NC(=O)NC3CCCC3)n2Cc2ccco2)c1	.	i
CC(C)(C)C1=N/C(=C/c2ccc(OC(F)F)cc2)C(=O)O1	.	i
COCCCNC(=O)c1ccc2c(c1)n(Cc1ccccc1)c(=O)c1ccnn12	1	?
COc1cc(CNC(=O)c2ccc3c(c2)NC(C)(CNc2ccccc2)CO3)cc(OC)c1 (configuration not stated)	-10	?
Cn1c(=O)[nH]c(=O)c2c1nc(Sc1nc3ccccc3[nH]1)n2CCCc1ccccc1	.	i
OCCNc1cc(N2CCCC(CO)(Cc3ccccc3F)C2)ncn1 (configuration not stated)	1	i
O=C(CN1CCN(c2nccs2)CC1)NCc1ccc(Cl)cc1	.	i
COc1cc(=O)n(-c2ccc(C)cc2)nc1C(=O)NCc1ccc(C)cc1	.	i
COc1cccc(-c2nc(N3CCOCC3)cc3c2CN(Cc2ccccc2)C3=O)c1OC	8	32µM*
O=C(Nc1ccc(F)cc1F)N1CCN(c2cc(=O)n3nc(-c4ccco4)sc3n2)CC1	.	i
CN(CC(=O)N(C)C)Cc1ncc(-c2ccccc2)o1	.	i
COc1ccc(CNC(=O)C[C@@H]2C[C@@H](C(C)C)[C@H](CNC(=O)c3ccc(NC(C)=O)cc3)C=C2C)cc1	3	i
CC(C)CN(C(=O)CC1COc2ccc(C(=O)N(C)C)cc2N1C)C1CC1 (configuration not stated)	5	i
CN(C)Cc1nnc(C2CC(NC(=O)c3ccn(C)c(=O)c3)C2)n1C (configuration not stated)	6	32µM*
